Laboratory results taken from PubChem BioAssay (NCATS).
Results filed as inconclusive are left out. The source made the active and inactive calls. Calls follow the shape of the dose curve; as a rule, active = well fitted cell-killing curve with a large enough effect; inconclusive = small, poorly fitted or top-dose-only effect, or effect the other way; inactive = flat fitted curve, though single readings scatter.

Experiment: MultiTox-Fluor Cytotoxicity Assay - LYMP1-002 - Live Cells (AID 955)
Conditions: LYMP1-002 lymphoblastoid live-cell protease fluorescence viability; series mostly up to 46.1 µM
Excerpt: NIH Chemical Genomics Center [NCGC]
NIH Molecular Libraries Screening Centers Network [MLSCN]
National Institutes of Environmental Health Sciences [NIEHS]
National Toxicology Program [NTP]
We have developed a 1536-well cell-based assay for quantitative high throughput screening (qHTS) against a number of cell lines to determine in vitro cytotoxicity of small molecules. This particular assay uses a human lymphoblastoid cell line (LYMP1-002) purchased from Coriell Institute.
NCGC Assay Protocol Summary:
The MultiTox-Fluor Cytotoxicity Assay (Promega) is a homogeneous method to simultaneously measure the relative number of live and dead cells in culture by detecting changes in cell membrane integrity. There are two fluorogenic peptide substrates in the assay reagent. Viable cells are determined when the cell-permeant substrate (GF-AFC) enters the cell and is cleaved by protease from live cells resulting in liberated fluorophore. This live-cell protease activity restricted to viable cells is proportional to cell number. The dead cells are determined by using fluorogenic cell-impermeant peptide substrate (bis-AAF-R110) which cleaved by dead cell proteases leaking from damaged cell membrane.
Using the MultiTox-Fluor Cytotoxicity Assay, the relative number of live cells was measured in the lymphoblastoid cell line with complete culture medium following compound treatment for 16 hours. The assay was performed in opaque black Kalypsys 1536-well plates. In the screen, tetraoctylammonium bromide was used as positive control. Library compounds were measured for their ability to cause acute toxicity in the cell line, as reflected by a decrease in live cell protease activity, in a concentration-dependent manner. […] AC50 values were determined from concentration-response data modeled with the standard Hill equation.
qHTS protocol for MultiTox-Fluor Cytotoxicity assay
[Step] [Parameter] [Value] [Description]
1. Reagent; 5 uL; 2500 lymphoblastoid cells/well
2. Time; 5 hr; 37 C incubation
4. Controls; 23 nL; Tetraoctylammonium bromide 6.4pM to 92 uM
5. Time; 16 hr; 37 C incubation
6. Reagent; 5 uL; MuliTox-Fluor Assay reagent
7. Time; 60 min; Room Temperature
8. Detection; live-cell fluorescence (Ex/Em=405/510); EnVision plate reader
Keywords: cell viability, cytotoxicity, lymphoblastoid cell line, fluorescence, NTPHTS, NTPHTS_NCGC, NIEHS, EPA, DSSTox, MLSMR, MLSCN, NIH Roadmap, qHTS, NCGC
In the case of `Fc1ccccc1`, the outcome is reported as “inactive”.
In the case of `CC(C)=C1CCC(C)CC1=O` (stereo not given), the outcome is reported as “inactive”.
In the case of `CCCCCCCCN`, the outcome is reported as “inactive”.
For `Nc1cc(S(=O)(=O)O)ccc1O`, the outcome was “inactive”.
With `Cc1c(C(=O)O)cccc1[N+](=O)[O-]` the outcome was “inactive”.
For `CC(C)(C)OC=O`, the outcome was “inactive”.
In the case of `c1ccc(Nc2ccccc2)cc1`, the outcome is reported as “inactive”.
With `O=CNc1ccccc1` the outcome was “inactive”.
For `C/C=C(/C)C#N`, the outcome was “inactive”.
With `ClCCl` the outcome was “inactive”.
For `NC(=O)/N=N/C(N)=O`, the outcome was “inactive”.
For `c1ccc2c(c1)ccc1ncccc12`, the outcome was “inactive”.
With `Cc1ccc(C#N)cc1` the outcome was “inactive”.
In the case of `C[C@@H]1O[C@@H](O[C@@H]2[C@@H](O)[C@H](OCCc3ccc(O)c(O)c3)O[C@H](CO[C@@H]3O[C@H](CO)[C@@H](O)[C@H](O)[C@H]3O)[C@H]2OC(=O)/C=C/c2ccc(O)c(O)c2)[C@H](O)[C@H](O)[C@H]1O`, the outcome is reported as “inactive”.
With `CCCCC/C=C/C=C/C=O` the outcome was “inactive”.
For `C=CCOC(=O)CCCCCCCC`, the outcome was “inactive”.
With `C=C(C)C1CC=C(C)C(OC(C)=O)C1` (stereo not given) the outcome was “inactive”.
With `O=Cc1ccc(CO)o1` the outcome was “inactive”.
With `Cc1ccc(C)cc1` the outcome was “inactive”.
In the case of `Cc1ccccc1C=O`, the outcome is reported as “inactive”.
For `CC(C)C=O`, the outcome was “inactive”.
In the case of `COCCOC(=O)c1ccccc1C(=O)OCCOC`, the outcome is reported as “inactive”.
With `CCc1ccccc1` the outcome was “inactive”.
With `CC(C)CCOC(=O)/C=C/c1ccccc1` the outcome was “inactive”.
For `CC=O`, the outcome was “inactive”.
With `CC(C)=CCC/C(C)=C/C=O` the outcome was “inactive”.
With `Cc1ccc2cccnc2c1` the outcome was “inactive”.
With `CCCCCCCCCCCCOCC1CO1` (stereo not given) the outcome was “inactive”.
With `O=C(O)CNC(=O)c1ccc(CO)o1` the outcome was “inactive”.
For `CC(=O)CC(C)C`, the outcome was “inactive”.
With `CC(C)c1ccccc1` the outcome was “inactive”.
For `CC(=O)c1nccs1`, the outcome was “inactive”.
With `CCCCOCCOCCSC#N` the outcome was “inactive”.
For `CC(=O)OC(C)=O`, the outcome was “inactive”.
With `CC/C=C1/OC(=O)c2ccccc21` the outcome was “inactive”.
For `NC(=O)c1cccc([N+](=O)[O-])c1`, the outcome was “inactive”.
In the case of `FC(F)(F)c1cccc(Cl)c1`, the outcome is reported as “inactive”.
With `Cc1cccc(C)c1[N+](=O)[O-]` the outcome was “inactive”.
With `COc1ccc(N=[N+]([O-])c2ccc(OC)cc2)cc1` the outcome was “inactive”.
For `NC(=O)c1ccccc1[N+](=O)[O-]`, the outcome was “inactive”.
